PubChem BioAssay AID1463 (National Center for Advancing Translational Sciences (NCATS), 2008)
Among all 280,000 compounds or so, about 2,600 (0.93%) were called active. Not shown: some 8% with an inconclusive outcome. What follows is part of a selection rich in actives, with near analogues and random picks from the rest. A number with no mark means an inactive call. The call rests on the fitted dose curve; in most records, active means well fitted curve in the direction sought with a large enough effect; inconclusive means small, poorly fitted or top-dose-only effect; inactive means flat fitted curve, though single readings scatter.

experiment: Counterscreen qHTS for Inhibitors of Tau Fibril Formation, Fluorescence Polarization; settings: tau K18 P301L Alexa594 fluorescence, heparin fibrillization; series mostly up to 57.7 µM; activity change, negative = decrease: at the top concentration; further: nearly all actives have a fitted effect of over 55% in size
Outline: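 Human tau K18 P301L (15 uM unlabeled, 0.24 uM Alexa 594-labeled) in 100 mM sodium acetate pH 7 with 20 uM heparin, 6 hr at 37 C. ThT 30 uM added, 1 hr ambient; Alexa 594 FP and total fluorescence read at 555/632 nm.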
On the % scale 0 is the no-effect control and ±100 the full control effect; potency means the concentration at half of the fitted maximal effect; tags describe the fitted curve by direction and shape or compound fluorescence and quenching.

| SMILES | activity change, negative = decrease [%] | Potency |
| --- | --- | --- |
| COc1ccc(NC(=O)NC(C)c2c(-n3cccc3)sc(C)c2C)cc1OC (stereo unspecified) |  | 15.8 µM [quencher] (active) |
| COc1ccc(/C=N/Nc2nc3ccccc3o2)cc1OC | -22.7 |  |
| CSC(=S)N/N=C/c1c[nH]c2ccccc12 |  | 12.6 µM [quencher] (active) |
| O=C(Nc1ccncc1)c1cc2ccccc2o1 | -8.25 |  |
| COc1ccccc1CN1CCC(CNC(=O)c2cnn(-c3ccccc3Cl)c2C2CCN(C(=O)OC(C)(C)C)CC2)CC1 | -15.9 |  |
| Cn1c(=O)c2c(nc(SCC(=O)Nc3ccc(F)cc3)n2Cc2ccccc2)n(C)c1=O | -23.1 |  |
| CCOc1cc(C2C(C(=O)OC(C)C)=C(C)NC3=C2C(=O)CCC3)cc([N+](=O)[O-])c1O (stereo unspecified) | -9.75 |  |
| CCSc1nc(-c2ccc(OC)cc2)cc(-c2ccc(OC)cc2)c1C#N | -20.3 |  |
| COc1ccc2nc(Nc3nc4ccc(NC(C)=O)cc4s3)sc2c1 |  | 12.6 µM [quencher] (active) |
| CCOCCc1nn2c(=O)cc(COC(=O)CNC(=O)c3ccc(C(C)(C)C)cc3)nc2s1 | -6.12 |  |
| COc1ccc(NC(=O)c2ccc3nc(C(C)C)oc3c2)cc1OC | -10.9 |  |
| O=C(N/N=C/c1ccc(OCc2ccccc2)cc1)c1ccc(O)cc1 | -29 |  |
| Cc1nn(CC(=O)NCCc2ccccc2)c(=O)c2c1sc1ccccc12 | 8.41 |  |
| CCc1ccc(NC(=O)c2cc(S(=O)(=O)NC3CCCCCC3)ccc2F)cc1 | -23.9 |  |
| Cc1ccc(-c2csc(NC(=O)c3cnccn3)n2)cc1C | 6.03 |  |
| CCc1ccc(NC(=O)N2CCN(C(=O)c3nsc4ccccc34)CC2)cc1 | -9.11 |  |
| COc1ccc(NC(=O)c2cnc(Nc3ccc(C)c(Cl)c3)c3ccccc23)cc1OC | -13 |  |
| CCn1cc2nc(SCc3cccc(F)c3)n(CCc3ccccc3)c(=O)c2n1 | -19.5 |  |
| COc1ccc(CCNS(=O)(=O)c2cc(-c3cc(C)no3)ccc2C)cc1OC | -9.75 |  |
| COc1ccc(NC(=O)c2c(SC)nsc2SC)cc1 | -3.33 |  |
| Cc1cccc(C(=O)N2c3nc(-c4ccco4)nn3C3(CCCCC3)[C@@H]3CCCC[C@@H]32)c1 | -1.79 |  |
| COc1ccc(CCNC(=O)c2nn(C)c3c2CSc2ccccc2-3)cc1OC |  | 10 µM [quencher] (active) |
| Cc1[nH]c2ccccc2c1CCN(Cc1cccs1)C(=S)NC(C)(C)C | -17.2 |  |
| CCc1cnc2c(c1SCC(=O)c1ccccc1)c(=O)n(C)c(=O)n2C | -7.49 |  |

| SMILES | activity change, negative = decrease [%] | Potency |
| --- | --- | --- |
| COc1ccc(/C=N/NC(=O)c2ccc(Cl)cc2)cc1COC(C)=O | -20.2 |  |
| COc1cccc(C(=O)Nc2ccc3nc4n(c(=O)c3c2)CCCCC4)c1 | -19.2 |  |
| CCN1CCN(CCCNC(=O)c2cnn(-c3ccc(C)cc3C)c2C2CCN(C(=O)OC(C)(C)C)CC2)CC1 | -19.1 |  |
| Nc1nc(SCc2ccccc2Cl)n[nH]1 | -6.77 |  |
| Cc1cc(Nc2cccc(C(F)(F)F)c2)nc2ccc(NC(=O)c3ccc(=O)[nH]c3)cc12 |  | 3.55 µM [quencher] (active) |
| CC(NC(=O)c1cc(Sc2ccc(F)cc2F)nc2ccccc12)c1ccccc1 (stereo unspecified) | -10.4 |  |
| O=C(NCCc1ccccc1)c1cnc2sc(N3CCCC3)nn2c1=O | 3.82 |  |
| Cc1cccc(CCNC(=O)c2ccc3c(c2)nc2n3CCC(C)C2)c1 (stereo unspecified) | -12.3 |  |
| COc1ccc(-c2nc3scc(CCNS(=O)(=O)c4cc(F)ccc4OC)n3n2)cc1OC | -16.3 |  |
| CCCC(=O)Nc1nc2ccc(NC(=O)c3c(F)c(F)c(OC)c(F)c3F)cc2s1 | -26.7 |  |
| O=C1c2ccccc2C(=O)N1CCc1nn[nH]n1 | 4.43 |  |
| O=C(O)c1ccc(NC(=O)c2cn(-c3ccccc3)nc2-c2ccc(Cl)cc2)cc1 | -7.53 |  |
| CCC(=O)Nc1cccc(C(=O)OCc2cc(=O)n3nc(CC)sc3n2)c1 | 1.65 |  |
| CCCCN(CC)CCCNC(=O)c1nn(C)c2c1CSc1ccccc1-2 | -8.6 |  |
| Cc1ccc(S(=O)(=O)Nc2nc3ccccc3s2)cc1[N+](=O)[O-] | -10.2 |  |
| CC1=Nc2cc(C(=O)NCc3ccc(C)cc3)ccc2Sc2ccc(Cl)cc21 | -15.9 |  |
| O=C(Cc1ccc(Cl)cc1)NCC(c1cccs1)S(=O)(=O)c1ccc(Cl)cc1 (stereo unspecified) | -21.3 |  |
| CCC1=Nc2cc(C(=O)NCCCOC(C)C)ccc2Sc2ccc(C)cc21 | 3.29 |  |
| CSc1ccc(CCNC(=O)c2cc(C)nc3c2c(C)nn3-c2cccc(F)c2)cc1 | -10.8 |  |
| CC1(C)N=C(SCc2ccccc2Cl)c2ccccc2N1 |  | 12.6 µM [quencher] (active) |
| COc1cc(OC)c(OC)cc1/C=C/c1nc2cc3ccccc3cc2c(=O)n1-c1ccc(F)c(Cl)c1 | -17.3 |  |
| CCCCNc1nc2c(c(=O)n(C)c(=O)n2C)n1Cc1cccc(OC)c1 | -15.7 |  |
| CN(c1ccc(OCC(=O)NC2=NCCS2)cc1)S(=O)(=O)c1ccc(F)cc1 | -15 |  |
| COc1cccc(CC(=O)Nc2ccc(-c3csc(C)n3)cc2)c1 | -18.4 |  |

| SMILES | activity change, negative = decrease [%] | Potency |
| --- | --- | --- |
| Oc1cc2c(cc1O)CN(C(=S)NCCc1ccc(Cl)cc1)CCC2 |  | 10 µM [quencher] (active) |
| Cc1nn(Cc2ccc(F)cc2)c(C)c1NC(=O)c1cc(CC(C)C)on1 | -6.55 |  |
| O=C1Cc2cc(S(=O)(=O)Nc3ccc(OC(F)(F)F)cc3)cc3c2N1CCC3 | -22.8 |  |
| Cc1cccc(NC(=S)NCc2ccc3[nH]c4c(c3c2)CCCC4)c1 |  | 14.1 µM [quencher] (active) |
| Fc1ccc2[nH]c3c(N4CCSCC4)ncnc3c2c1 | -10.8 |  |
| CCNc1nc(NCC)nc(N/N=C/c2ccc(O)c(OC)c2)n1 | -22.5 |  |
| O=c1oc2ccccc2cc1-c1csc(Nc2ccc(O)cc2)n1 |  | 14.1 µM [quencher] (active) |
| O=S(=O)(c1ccc2nc(N3CCN(c4cccc(Cl)c4)CC3)ccc2c1)N1CCCCC1 | -10.5 |  |
| COc1ccc(NC(=O)Nc2ccc3nsnc3c2)cc1 |  | 15.8 µM [quencher] (active) |
| Cc1nc(NC(=O)CN(C)S(=O)(=O)c2ccc(Cl)cc2)sc1C | -18 |  |
| Cn1ccc(NC(=O)Nc2ccc(Cl)cc2)n1 | -10.6 |  |
| CCN(CCCNC(=O)c1ccc(Sc2ccc(C)cc2)c(NC(C)=O)c1)c1cccc(C)c1 | -23.8 |  |
| O=C(Nc1ccc(-c2csc(Nc3cccc(C(F)(F)F)c3)n2)cc1)c1cccc(C(F)(F)F)c1 |  | 5.01 µM [quencher] (active) |
| CCOc1cc(CNC(=O)c2sc3ncnc(N(C)C4CCCCC4)c3c2C)ccc1OC | -2.89 |  |
| CCOC(=O)c1csc(NC(=O)Nc2cccc(OC)c2)n1 | -1.36 |  |
| CCOc1ccc(N(CC)C(=O)c2noc3c2COc2ccc(C)cc2-3)cc1 | -0.276 |  |
| CCOc1ccc(N(C)S(=O)(=O)c2cc(-c3cnc(C)o3)ccc2OC)cc1 | -16.6 |  |
| Cc1ccccc1C(=O)Nc1nnc(S(=O)(=O)N(C)c2ccc(Cl)cc2)s1 | -20 |  |
| Cc1ccc(CSc2nc3ccsc3c(=O)n2CCC(C)C)cc1 | -17 |  |
| Cc1ccc2onc(CC(=O)N3CCN(c4ccc(Cl)cc4)CC3)c2c1 | 2.99 |  |
| O=C(O)c1ccc2c(c1)N(Cc1ccc(F)cc1)C(=O)c1ccccc1S2=O (stereo unspecified) | 0.615 |  |
| COc1ccccc1-c1ccnc2[nH]n(-c3ccccc3)c(=O)c12 | -12.9 |  |
| Cc1cccc(C(=O)Nc2ccc(-c3nc4ncccc4o3)cc2C)c1 | -4.09 |  |
| c1ccc2sc(NN=C3CCCC3)nc2c1 | -19.4 |  |

| SMILES | activity change, negative = decrease [%] | Potency |
| --- | --- | --- |
| CCOC(=O)c1ccc(NC(=O)CCS(=O)(=O)c2ccc(C)cc2)cc1 | -9.69 |  |
| CCCn1c2ccccc2c2cnn(CC(=O)N(C)c3ccccc3CC)c(=O)c21 | -16.4 |  |
| COc1ccc2nc(Nc3nc4cc5c(cc4s3)OCCO5)sc2c1 |  | 7.08 µM [quencher] (active) |
| O=C(Nc1nc(-c2ccc(-c3ccccc3)cc2)cs1)c1cnccn1 | -17.8 |  |
| Cn1c(CCN2CCCCCC2)nc2cc(NC(=O)Nc3ccccc3)ccc21 |  | 15.8 µM [quencher] (active) |
| COc1ccc(-c2csc(Nc3ccc(O)cc3)n2)cc1 |  | 11.2 µM [quencher] (active) |
| COc1cc(/C=N/NC(=O)CCc2n[nH]c(=O)[nH]c2=O)ccc1O | 4.76 |  |
| CCN(c1ccc(Cl)cc1)S(=O)(=O)c1nnc(NC(=O)c2ccco2)s1 | -2.62 |  |
| S=C(NCCc1ccccc1)N1CCCCC1 | -5.45 |  |
| COc1ccccc1Nc1c2c(nc3ccc(NC(=O)/C=C/c4cc(OC)c(OC)c(OC)c4)cc13)CCCC2 |  | 10 µM [quencher] (active) |
| Cc1cc(NS(=O)(=O)c2ccc3oc(=O)c4ncn(C)c4c3c2)ccc1Br | -23.7 |  |
| O=C(Nc1ccc2ccccc2c1)Nc1ccc2snnc2c1 |  | 4.47 µM [quencher] (active) |
| O=[N+]([O-])c1ccc(N2CCN(c3ccc(O)cc3)CC2)c(Cl)c1 |  | 14.1 µM [quencher] (active) |
| Cc1ccc(-n2ncc(C(=O)N(C)Cc3ccccc3)c2-n2cccc2)cc1 | -3.21 |  |
| CCN(CC)c1ccc(/C=N/Nc2nc(C)cc(C)n2)c(O)c1 | 2.1 |  |
| CC(=O)COc1ccc2c(-c3ccccc3)cc(=O)oc2c1 | -1.82 |  |
| COc1ccc(-c2csc(NC(=O)c3ccc(N4C(=O)CCC4=O)cc3)n2)cc1OC | -6.64 |  |
| CCn1c(CN2CCC(C)CC2)nc2cc(NC(=O)c3ccccc3[N+](=O)[O-])ccc21 | -0.8 |  |
| COc1cccc(/C=N/Nc2cc(C)nc(-c3ccccc3O)n2)c1O |  | 8.91 µM [quencher] (active) |
| Cc1cc(OCC(=O)NCC2(N(C)C)CCCCC2)cc(C)c1Cl | -4.83 |  |
| Cc1ccc(C)c2sc(NC(=O)c3ccc(S(=O)(=O)N4CCCC4)cc3)nc12 | -21.1 |  |
| Cc1cc2c(cc1S(=O)(=O)CCC(=O)Nc1ccc(OC(F)(F)F)cc1)OCC(=O)N2 | -24.4 |  |
| COc1ccc(/C=N\NC(=O)c2sc(N)nc2C)cc1OC | -14.1 |  |
| COc1ccc2[nH]c3c(c2c1)CCN(C(=O)CCC1CCCC1)C3c1ccc(F)cc1 (stereo unspecified) | -21.7 |  |
